Most compounds without a hit are left out; they make up all but 2.2% or so of the library.
PfM18AAP inh: PfM18AAP inhibitors, malaria aminopeptidase, primary screen, biochemical, QFRET, recombinant enzyme. M18 aspartyl aminopeptidase (Plasmodium falciparum 3D7). AID 1822, 2009. inhibition, % at 7.35 µM. 1.2% of 290,000 active. H-Glu-NHMec fluorogenic cleavage;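 active = inhibition above the campaign mean inhibition over all tested compounds plus 3 SD, cut at about 28% in these data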;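 also: 0% = plate median of test compound wells and 100% = 2 mM ZnCl2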
NPR1 activator: GC-A stimulated cGMP production enhancers – HEK293 GC-A cells, cGMP TR-FRET, EC30 ANP, primary screen; Atrial natriuretic peptide receptor 1 (Homo sapiens), P16066; activation, % at 10 µM; AID 1671463, 2021; 0% at EC30 ANP, 100% saturating ANP; 0.14% of 370,000 active; in the data active = activation above about 40%
GC-B act: human GC-B receptor activators, primary screen, HEK293 GC-B cells, cGMP TR-FRET, EC30 CNP; activation, % at 10 µM; 0% at EC30 CNP, 100% saturating CNP; AID 1920062, 2024; 0.11% of 370,000 active; Atrial natriuretic peptide receptor 2 (Homo sapiens), P20594;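 active = activation at 10 µM reaching about 35% in either raw or pattern-adjusted values, limit read from the data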
Rce1 inhib: yeast Rce1p protease inhibitors, primary screen, biochemical, fluorescence, cell-free homogeneous; yeast membranes, quenched prenylated peptide cleavage fluorescence; calls only; 0.27% of 290,000 active;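 active = fall in fluorescence gain of 50% or more versus controls, with final raw signal at or below 3038400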;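 also: plate controls were neutral control wells for no effect and wells lacking membranes for full effect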
Target sequence (Q03530 whole entry, looked up): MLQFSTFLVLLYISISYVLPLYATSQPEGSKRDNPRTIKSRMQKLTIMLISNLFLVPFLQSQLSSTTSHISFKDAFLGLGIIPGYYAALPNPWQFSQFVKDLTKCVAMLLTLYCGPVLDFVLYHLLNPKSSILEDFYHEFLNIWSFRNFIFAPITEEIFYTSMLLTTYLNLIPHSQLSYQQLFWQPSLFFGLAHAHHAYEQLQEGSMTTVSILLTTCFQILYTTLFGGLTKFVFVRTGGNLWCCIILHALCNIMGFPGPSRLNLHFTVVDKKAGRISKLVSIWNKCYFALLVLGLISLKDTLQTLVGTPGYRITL
PLC-gamma1 inh: PLC-gamma1 enzyme inhibitors, primary screen, biochemical, fluorescence, purified enzyme; 1-phosphatidylinositol 4,5-bisphosphate phosphodiesterase gamma-1 (Homo sapiens), P19174; fluorogenic substrate; inhibition, % at 12.2 µM; 0.84% of 370,000 active; in the data active = inhibition above about 9.5%
PLCb3 inh: human PLC-beta3 inhibitors, primary screen, biochemical, fluorescence; inhibition, % at 12.2 µM; AID 720704, 2013; 1-phosphatidylinositol 4,5-bisphosphate phosphodiesterase beta-3 (Homo sapiens), Q01970; 0.18% of 370,000 active; Purified PLC-beta3, fluorogenic substrate;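 also: 0% = median of compound wells on plate and 100% = full blocker control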
PLCgamma1 ctr: PLC-gamma1 enzyme inhibitors, counter-screen for PLC-beta3 inhibitor project, biochemical, fluorescence. shares compounds with PLC-gamma1 inh. purified PLC-gamma1, fluorogenic substrate. inhibition, % at 12.3 µM. 3.1% of 3,300 active. AID 743258, 2014; in the data active = inhibition above about 9.5%
PLCb3 confirm: PLC-beta3 inhibitor confirmation, biochemical, fluorescence, purified enzyme | 1% of 3,300 active | AID 743261, 2014 | fluorogenic substrate fluorescence | inhibition, % at 12.3 µM | shares compounds with PLC-gamma1 inh
Numbers without * were called inactive; i = inactive; . = no result given. Rule as the data show it, unless noted: active = inhibition above about 11%; inactive = the rest.

SMILES | PfM18AAP inh | NPR1 activator | GC-B act | Rce1 inhib | PLC-gamma1 inh | PLCb3 inh | PLCgamma1 ctr | PLCb3 confirm
N[C@H](C(=O)N1CCC[C@@H]1C(=O)N1CCC2CCN(S(=O)(=O)c3ccccc3)CC21)c1ccccc1 (stereo partly drawn) | . | -1.3 | -1.6 | . | 5.8 | 9.3 | . | .
CN(C)CC(c1ccc(O)cc1)C1(O)CCCCC1 (stereo not drawn) | . | 5.4 | -7.0 | . | 0.8 | -0.4 | . | .
COC(=O)[C@]12C[C@H](CC(=O)NCc3cccc4ccccc34)C(=O)N(Cc3ccc(Cl)cc3Cl)C1=C[C@H](C(C)(C)C)O[C@@H]2C | . | -2.8 | 8.1 | . | 1.3 | 0.1 | . | .
CCCCOc1ccc(C(=O)n2ccc3ccc(-c4ccc5ccn(Cc6ccc(OC)cc6)c5c4)cc32)cc1 | . | -16.3 | -37.7 | . | -33.1 | -46.9 | . | .
O=C(NCCc1ccccc1)OCc1cn(-c2ccc(F)c(F)c2)nn1 | . | -1.8 | -2.5 | . | 1.0 | -2.8 | . | .
O=C(Nc1ncc([N+](=O)[O-])s1)C1CCN(S(=O)(=O)c2cnc[nH]2)CC1 | 1.3 | 1.2 | 0.2 | i | 6.8 | 13.3* | -0.8 | 0.4
OC(COc1ccc(-c2ccccc2)cc1)CN1CCOCC1 (stereo not drawn) | -0.3 | . | . | i | . | . | . | .
Cc1ccc(Oc2ccc(C(=O)NC3CCSC3=O)cn2)cc1 (stereo not drawn) | 3.4 | 2.8 | -1.6 | i | 2.9 | 2.5 | . | .
COc1ccc(S(C)(=O)=O)cc1S(C)(=O)=O | -2.1 | 0.9 | -0.3 | i | 9.5* | 8.3 | -5.5 | -1.6
CCNC(=O)CN1C(=O)NC2(CCCc3cc(OC)ccc32)C1=O (stereo not drawn) | 0.1 | 4.4 | -0.3 | i | 1.1 | 7.6 | . | .
COc1ccc(C(=O)C2(C(=O)NCc3ccccc3)CC(c3ccccc3C(F)(F)F)=NO2)cc1 (stereo not drawn) | . | -1.2 | 1.7 | . | -2.6 | -0.5 | . | .
O=C1c2cccnc2C(=O)N1CO | -7.2 | 0.5 | -1.0 | i | -1.3 | 5.8 | . | .
CCOC(=O)NC(=O)CSc1nc2ccc(OCC)cc2[nH]1 | 12.0 | -0.1 | -5.7 | i | -3.6 | -1.2 | . | .
O=S1(=O)c2ccc(Br)cc2OC[C@H](Cc2ccccc2)N1Cc1cn(CCC2OCCO2)nn1 | . | -0.8 | 6.7 | . | -1.6 | -1.6 | . | .
CCC(CC)c1nn2c(N)c(/C=C3\C=Nc4ccccc43)c(=O)nc2s1 | 6.0 | -10.5 | -6.3 | i | 10.0* | 3.8 | -48.4 | -46.2
CN(C)c1ccc(CNC(=O)C2(C)Cc3c(-c4cccc(C(N)=O)c4)ccnc3O2)cc1 (stereo not drawn) | . | -6.9 | -9.1 | . | 10.0* | -0.4 | -4.9 | -3.4
Cn1c(CNc2ccccc2F)nc2ccccc21 | . | -2.0 | -5.9 | . | 3.5 | 1.4 | . | .
CC(=O)Nc1ccc(C2=NN(Cc3nnc(-c4ccccc4)o3)C(=O)SC2)cc1 | 3.9 | -1.4 | -4.2 | i | 10.8* | 9.1 | -3.5 | -2.7
CCOC(=O)C1CCN(C(=O)CCn2c(=O)oc3ccccc32)CC1 | . | 1.1 | 3.1 | . | 9.6* | -1.7 | -3.6 | -2.2
CCOC(=O)C1CCN(C(=O)c2c(-c3c(F)cccc3Cl)noc2C)CC1 | -9.5 | -1.6 | 0.1 | i | 10.2* | 3.1 | -3.2 | -17.3
CN(C)c1nc(Oc2ccc(=O)n(-c3ccccc3)n2)nc(N2CCOCC2)n1 | 0.9 | 6.6 | -2.8 | i | 12.7* | -1.8 | -5.9 | -0.1
Cc1cccc(C(C#N)c2nc3ccccc3nc2C(F)(F)F)c1 (stereo not drawn) | -3.9 | -5.1 | -1.9 | i | 9.8* | 4.8 | 1.4 | -2.4
CC(=O)Nc1cccc(-c2nnc3n2CC(C)S3)c1 (stereo not drawn) | -5.7 | 1.9 | -7.0 | i | 14.6* | 5.0 | -6.4 | -1.9
S=C(NCCN1CCCCC1)Nc1ccccc1 | -6.6 | 2.1 | -2.0 | i | 10.1* | 2.9 | -7.0 | -2.6
COC(=O)COc1nc(C)c2c(c1C#N)CC(C)(C)OC2 | 7.6 | 2.7 | 9.2 | i | 0.7 | 10.9* | 4.3 | 6.2
SMILES | PfM18AAP inh | NPR1 activator | GC-B act | Rce1 inhib | PLC-gamma1 inh | PLCb3 inh | PLCgamma1 ctr | PLCb3 confirm
COC(=O)[C@]12C[C@H](CC(=O)N3CCCC3)C(=O)N(CCC3=CCCCC3)C1=C[C@H](C1CCCC1)O[C@@H]2C | . | 1.7 | 0.4 | . | 10.9* | 0.9 | -3.0 | -0.2
COC[C@H]1O[C@]2(c3ccccc3)CO[C@H]1[C@@H](/C=C/c1ccccc1)C2 | . | 1.0 | -4.5 | . | 2.5 | -1.6 | . | .
Fc1ccc2c(c1)c1n[nH]c(=S)nc1n2CCc1ccccc1 | 2.8 | -3.8 | 1.6 | i | -2.9 | -8.9 | . | .
Cc1cc(NC(=O)C2C3C(=O)N(Cc4ccc(Cl)cc4)C(C(=O)NC4CCCCC4)C34C=CC2(C)O4)no1 (stereo not drawn) | 2.2 | -3.0 | 1.6 | i | 1.4 | 6.4 | . | .
CNCCCN1c2ccccc2CCc2ccccc21 | 4.1 | -28.4 | -18.0 | i | 10.2* | 2.9 | 5.2 | 0.4
COC(=O)[C@]12C[C@H](CC(=O)NCc3ccccc3)C(=O)N(CCc3ccc(OC)c(OC)c3)C1=C[C@H](C(C)C)O[C@@H]2C1CC1 | . | 0.4 | 3.0 | . | 0.7 | 1.3 | . | .
Cc1nn(-c2cc(C(F)(F)F)ccc2Cl)c2nc(C(F)(F)F)[nH]c(=O)c12 | -9.4 | -1.7 | 3.2 | i | 4.0 | 11.7* | -2.1 | -6.3
COc1cccc(-c2csc(NC(=O)Nc3ccccc3)n2)c1 | 1.4 | 11.8 | -3.9 | i | 11.9* | -6.7 | 2.7 | 0.4
Cc1ccc(C(=O)OCC(=O)Nc2ccccc2C(F)(F)F)cc1S(=O)(=O)N1CCOCC1 | -5.6 | -1.5 | 1.1 | i | 5.9 | 10.9* | -5.7 | -2.9
CC(=O)C1=C(C)NC(SCC(N)=O)=C(C#N)C1c1ccco1 (stereo not drawn) | 1.2 | 1.9 | 0.9 | i | -9.5 | -18.7 | . | .
COc1ccc(OCC(=O)NC2CCCCCCC2)cc1 | 1.0 | 2.2 | 0.1 | i | 11.3* | -4.0 | -3.0 | -2.2
O=C(Nn1c(C2CCC2)nc2ccccc2c1=O)C1CCC1 | -5.8 | -1.6 | 3.1 | i | 0.0 | 0.1 | . | .
O=C(O)c1ccc(N2CCCCCC2)c(N2C(=O)c3ccccc3C2=O)c1 | 6.4 | -8.6 | -0.4 | i | 13.9* | 5.7 | -5.7 | -5.5
CC12c3ccccc3C(c3ccccc31)C1C(=O)N(c3cccnc3)C(=O)C12 (stereo not drawn) | -10.4 | -14.8 | -6.4 | i | 11.8* | 9.7 | -4.1 | -2.9
Cc1cnn(Cc2ccccc2)c1N | 1.7 | -0.5 | 5.5 | i | 10.5* | 7.5 | -8.7 | -4.3
CCOCCn1c(CN2CCN(CCO)CC2)nc2c1c(=O)n(C)c(=O)n2C | -1.0 | -5.0 | -3.8 | i | 11.5* | 0.2 | -0.2 | -2.8
